The source made the active and inactive calls. The calls were made as follows: active = hit-call score of the fitted dose curve at least 0.9, where 1 is the maximum; inactive = score below 0.9.
Columns and labels:
Settings in all cases: mRNA level, 48 h; actives raise or lower the signal
[1] = read-out: Cytochrome P450 7A1 (Homo sapiens) (UniProt P22680); assay: LTEA_HepaRG_CYP7A1: Life Technologies and Expression Analysis (LTEA) Assay for Cytochrome P450 7A1 (CYP7A1) using HepaRG (AID 2283496)
Procedure, shortened: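 HepaRG, 48 h exposure, 8-pt half-log series from 100 uM, 0.5% DMSO vehicle, duplicates. Readout: TaqMan qRT-PCR mRNA vs three housekeeping genes; bidirectional curve fit against DMSO baseline.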

[2] = read-out: Glutathione S-Transferase (GSTA2), GSTA2 (gene 2939); assay: LTEA_HepaRG_GSTA2: Life Technologies and Expression Analysis (LTEA) Assay for Glutathione S-Transferase (GSTA2) using HepaRG (AID 2283497)
Procedure, shortened: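 GSTA2 transcript levels came from Fluidigm TaqMan qRT-PCR normalized to three housekeeping genes, fitted in both directions against DMSO. HepaRG cultures received chemicals for 48 h in serum-free induction medium (0.5% DMSO), 8 half-log concentrations up to 100 uM, duplicate.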

[3] = read-out: Glutamate-cysteine ligase catalytic (GCLC), GCLC (gene 2729); assay: LTEA_HepaRG_GCLC: Life Technologies and Expression Analysis (LTEA) Assay for Glutamate-cysteine ligase catalytic (GCLC) using HepaRG (AID 2283498)
Procedure, shortened: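 Expression by TaqMan qRT-PCR, normalized to three housekeeping genes (ACTB, GAPDH, POLR2A), with up- or down-regulation fitted against DMSO. HepaRG cells dosed in duplicate for 48 h with 8 half-log concentrations up to 100 uM, vehicle 0.5% DMSO.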

[4] = read-out: growth arrest and DNA damage 45 (GADD45G), GADD45G (gene 10912); assay: LTEA_HepaRG_GADD45G: Life Technologies and Expression Analysis (LTEA) Assay for growth arrest and DNA damage 45 (GADD45G) using HepaRG (AID 2283499)
Procedure, shortened: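 GADD45G transcript level by qRT-PCR (housekeeping-normalized: ACTB, GAPDH, POLR2A) after 48 h chemical treatment of a single HepaRG lot in serum-free induction medium; eight-point half-log series up to 100 uM in 0.5% DMSO, duplicates, up- or down-regulation scored.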

[5] = read-out: Glutamate-cysteine ligase regulatory (GCLM), GCLM (gene 2730); assay: LTEA_HepaRG_GCLM: Life Technologies and Expression Analysis (LTEA) Assay for Glutamate-cysteine ligase regulatory (GCLM) using HepaRG (AID 2283500)
Procedure, shortened: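 GCLM expression quantified by qRT-PCR, normalized to three housekeeping genes, after 48 h chemical treatment of HepaRG cells in duplicate at 8 concentrations (top 100 uM, half-log steps, 0.5% DMSO). Changes fitted both directions against vehicle.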

[6] = read-out: Glutathione S-transferase M3 (GSTM3), GSTM3 (gene 2947); assay: LTEA_HepaRG_GSTM3: Life Technologies and Expression Analysis (LTEA) Assay for Glutathione S-transferase M3 (GSTM3) using HepaRG (AID 2283501)
Procedure, shortened: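 GSTM3 transcript levels came from Fluidigm TaqMan qRT-PCR normalized to three housekeeping genes, fitted in both directions against DMSO. HepaRG cultures received chemicals for 48 h in serum-free induction medium (0.5% DMSO), 8 half-log concentrations up to 100 uM, duplicate.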

[7] = read-out: Heat shock 70 kDa protein 1 (HSPA1A), gene 3303; assay: LTEA_HepaRG_HSPA1A: Life Technologies and Expression Analysis (LTEA) Assay for Heat shock 70 kDa protein 1 (HSPA1A) using HepaRG (AID 2283502)
Procedure, shortened: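 HSPA1A expression measured by qRT-PCR with ACTB/GAPDH/POLR2A normalization; curves fitted in both directions relative to DMSO vehicle. Exposure: 48 h in HepaRG cells, duplicate 8-point half-log series from 100 uM, 0.5% DMSO, serum-free induction medium.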

[8] = read-out: Hypoxia-inducible factor 1-alpha (Homo sapiens) (UniProt Q16665); assay: LTEA_HepaRG_HIF1A: Life Technologies and Expression Analysis (LTEA) Assay for Hypoxia-inducible factor 1 (HIF1A) Trancription factor using HepaRG (AID 2283503)
Procedure, shortened: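 HIF1A transcript level read by qRT-PCR (ACTB, GAPDH, POLR2A normalization) after 48 h chemical exposure of HepaRG cultures. Eight half-log concentrations, top 100 uM, 0.5% DMSO vehicle, duplicates; bidirectional curve fit against DMSO baseline.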

[9] = read-out: 3-Hydroxy-3-Methylglutaryl-CoA Synthase 2 (HMGCS2), HMGCS2 (gene 3158); assay: LTEA_HepaRG_HMGCS2: Life Technologies and Expression Analysis (LTEA) Assay for 3-Hydroxy-3-Methylglutaryl-CoA Synthase 2 (HMGCS2) using HepaRG (AID 2283504)
Procedure, shortened: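 Readout is HMGCS2 transcript by qRT-PCR, housekeeping-normalised (ACTB/GAPDH/POLR2A) and fitted bidirectionally against 0.5% DMSO. Differentiated HepaRG cells received chemicals 48 h, duplicate wells, eight half-log concentrations topping at 100 uM.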

[10] = read-out: HGF (gene 3082); assay: LTEA_HepaRG_HGF: Life Technologies and Expression Analysis (LTEA) Assay for Hepatocyte Growth Facto (HGF) using HepaRG (AID 2283505)
Procedure, shortened: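 HGF transcript was quantified by TaqMan qRT-PCR against three housekeeping genes after 48 h treatment of HepaRG cells. Exposure ran in duplicate over eight half-log steps topping at 100 uM in 0.5% DMSO vehicle.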

[11] = read-out: Insulin Like Growth Factor 1 (IGF1), IGF1 (gene 3479); assay: LTEA_HepaRG_IGF1: Life Technologies and Expression Analysis (LTEA) Assay for Insulin Like Growth Factor 1 (IGF1) using HepaRG (AID 2283506)
Procedure, shortened: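 Expression measured by TaqMan qRT-PCR on a Fluidigm array, with three housekeeping genes for normalisation, after 48 h treatment of HepaRG cells. Top concentration 100 uM with half-log steps, 0.5% DMSO vehicle, bidirectional fit.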

[12] = read-out: Intercellular Adhesion Molecule 1 (ICAM1), ICAM1 (gene 3383); assay: LTEA_HepaRG_ICAM1: Life Technologies and Expression Analysis (LTEA) Assay for Intercellular Adhesion Molecule 1 (ICAM1) using HepaRG (AID 2283507)
Procedure, shortened: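 ICAM1 transcript levels measured by qRT-PCR, normalized to three housekeeping genes (ACTB, GAPDH, POLR2A), after 48 h chemical exposure of HepaRG cells. Duplicate eight-point half-log series from 100 uM in 0.5% DMSO; gain or loss fitted against vehicle.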

[13] = read-out: Insulin-like growth factor-binding protein 1 (IGFBP1), IGFBP1 (gene 3484); assay: LTEA_HepaRG_IGFBP1: Life Technologies and Expression Analysis (LTEA) Assay for Insulin-like growth factor-binding protein 1 (IGFBP1) using HepaRG (AID 2283508)
Procedure, shortened: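 Read-out is qRT-PCR transcript level normalized to three housekeeping genes, fitted in both directions against 0.5% DMSO. Differentiated HepaRG cells received eight half-log concentrations (top 100 uM) in duplicate for 48 h in serum-free induction medium.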

[14] = read-out: Interleukin 6 (IL6), IL6 (gene 3569); assay: LTEA_HepaRG_IL6: Life Technologies and Expression Analysis (LTEA) Assay for Interleukin 6 (IL6) using HepaRG (AID 2283509)
Procedure, shortened: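 Transcript levels, normalized to three housekeeping genes, were quantified by qRT-PCR after 48 h chemical treatment of HepaRG cells. Eight-point half-log series from 100 uM in 0.5% DMSO, duplicates. Fitted both directions against DMSO baseline.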

[15] = read-out: Interleukin 6 Receptor (IL6R), IL6R (gene 3570); assay: LTEA_HepaRG_IL6R: Life Technologies and Expression Analysis (LTEA) Assay for Interleukin 6 Receptor (IL6R) using HepaRG (AID 2283510)
Procedure, shortened: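 IL6R transcript level by qRT-PCR after 48 h chemical exposure (8-point, half-log, max 100 uM, 0.5% DMSO vehicle) of HepaRG cells in serum-free induction medium. Normalized to three housekeeping genes; curves fitted in both directions relative to DMSO.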

[16] = read-out: Potassium channel subfamily K member 1 (KCNK1), KCNK1 (gene 3775); assay: LTEA_HepaRG_KCNK1: Life Technologies and Expression Analysis (LTEA) Assay for Potassium channel subfamily K member 1 (KCNK1) using HepaRG (AID 2283511)
Procedure, shortened: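 KCNK1 transcript measured by TaqMan qRT-PCR against three housekeeping genes, after HepaRG cells were treated 48 h with eight half-log concentrations (top 100 uM, 0.5% DMSO). Curves fitted bidirectionally relative to vehicle.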

[17] = read-out: Keratin 19 (KRT19), KRT19 (gene 3880); assay: LTEA_HepaRG_KRT19: Life Technologies and Expression Analysis (LTEA) Assay for Keratin 19 (KRT19) using HepaRG (AID 2283512)
Procedure, shortened: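 KRT19 transcript measured by TaqMan qRT-PCR, referenced to three housekeeping genes, after HepaRG cells received test chemicals for 48 h. Eight half-log concentrations, top 100 uM, 0.5% DMSO vehicle; increases and decreases both fitted.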

[18] = read-out: JUN Transcription Factor, JUN (gene 3725); assay: LTEA_HepaRG_JUN: Life Technologies and Expression Analysis (LTEA) Assay for JUN Transcription Factor using HepaRG (AID 2283513)
Procedure, shortened: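 mRNA measured by TaqMan qRT-PCR after 48 h chemical exposure of HepaRG cultures; normalization to three housekeeping genes. Duplicate eight-point half-log curves from 100 uM in 0.5% DMSO; gain or loss fitted against DMSO baseline.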

[19] = read-out: Lipase C (LIPC), LIPC (gene 3990); assay: LTEA_HepaRG_LIPC: Life Technologies and Expression Analysis (LTEA) Assay for Lipase C (LIPC) using HepaRG (AID 2283514)
Procedure, shortened: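 LIPC expression was quantified by qRT-PCR against three housekeeping genes (ACTB, GAPDH, POLR2A). Differentiated human HepaRG cells received eight half-log doses (top 100 uM, 0.5% DMSO) in duplicate for 48 h; fitting bidirectional relative to DMSO.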

[20] = read-out: Lipoprotein lipase (LPL), LPL (gene 4023); assay: LTEA_HepaRG_LPL: Life Technologies and Expression Analysis (LTEA) Assay for Lipoprotein lipase (LPL) using HepaRG (AID 2283515)
Procedure, shortened: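 LPL transcript levels quantified by TaqMan qRT-PCR against three housekeeping genes after 48 h chemical treatment of HepaRG cells. Eight-point half-log series from 100 uM in 0.5% DMSO, tested in duplicate; bidirectional fitting versus vehicle.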

Measured: outcome

Sequence of Hypoxia-inducible factor 1-alpha (Homo sapiens) (Q16665 whole entry, looked up): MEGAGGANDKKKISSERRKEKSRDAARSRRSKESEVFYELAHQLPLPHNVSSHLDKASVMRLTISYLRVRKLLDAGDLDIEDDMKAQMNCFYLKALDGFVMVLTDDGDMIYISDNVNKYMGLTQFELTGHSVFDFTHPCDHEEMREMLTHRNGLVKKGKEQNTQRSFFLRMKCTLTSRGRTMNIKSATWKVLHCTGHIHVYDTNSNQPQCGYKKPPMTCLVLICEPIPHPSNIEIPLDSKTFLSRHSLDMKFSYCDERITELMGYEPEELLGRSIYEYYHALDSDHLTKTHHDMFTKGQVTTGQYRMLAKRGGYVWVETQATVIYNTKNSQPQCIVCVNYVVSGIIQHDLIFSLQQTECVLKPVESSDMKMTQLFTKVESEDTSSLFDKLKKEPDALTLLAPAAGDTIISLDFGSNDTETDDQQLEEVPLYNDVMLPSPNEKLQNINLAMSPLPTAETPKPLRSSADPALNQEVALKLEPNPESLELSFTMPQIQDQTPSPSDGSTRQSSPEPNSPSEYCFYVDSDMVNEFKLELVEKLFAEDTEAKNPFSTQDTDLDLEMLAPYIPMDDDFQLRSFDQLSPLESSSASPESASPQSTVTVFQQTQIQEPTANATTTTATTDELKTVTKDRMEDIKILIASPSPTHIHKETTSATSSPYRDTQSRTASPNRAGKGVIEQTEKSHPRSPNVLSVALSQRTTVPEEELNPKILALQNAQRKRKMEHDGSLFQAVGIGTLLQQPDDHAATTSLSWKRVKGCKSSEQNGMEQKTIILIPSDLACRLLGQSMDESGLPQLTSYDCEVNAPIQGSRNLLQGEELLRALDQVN

CC(=O)c1ccccc1
inactive: all assays above

Nc1ccn([C@@H]2O[C@H](CO)[C@@H](O)[C@@H]2O)c(=O)n1
not listed: [3]
inactive: all other assays above

CCOC(N)=O
not listed: [6] | [14]
inactive: all other assays above

— PubChem BioAssay (EPA / NIEHS)
